Assay results from ChEMBL document CHEMBL3433997, “St. Jude Leishmania screening dataset” (2016).

Tests used:
Type in all cases: functional
[1] = biological target: Solute carrier family 2, facilitated glucose transporter member 1 (Homo sapiens) (UniProt P11166); assay: ST_JUDE_LEISH: Cytotoxicity at 2uM final concentration against transgenic Leishmania Mexicana promastigotes LmGLUT1 that are glucose transport deficient and complemented with the human glucose transporter GLUT1. Activity is measured by DNA content using SYBR green in vitro
Solute carrier family 2, facilitated glucose transporter member 1 (Homo sapiens), sequence (P11166 whole entry): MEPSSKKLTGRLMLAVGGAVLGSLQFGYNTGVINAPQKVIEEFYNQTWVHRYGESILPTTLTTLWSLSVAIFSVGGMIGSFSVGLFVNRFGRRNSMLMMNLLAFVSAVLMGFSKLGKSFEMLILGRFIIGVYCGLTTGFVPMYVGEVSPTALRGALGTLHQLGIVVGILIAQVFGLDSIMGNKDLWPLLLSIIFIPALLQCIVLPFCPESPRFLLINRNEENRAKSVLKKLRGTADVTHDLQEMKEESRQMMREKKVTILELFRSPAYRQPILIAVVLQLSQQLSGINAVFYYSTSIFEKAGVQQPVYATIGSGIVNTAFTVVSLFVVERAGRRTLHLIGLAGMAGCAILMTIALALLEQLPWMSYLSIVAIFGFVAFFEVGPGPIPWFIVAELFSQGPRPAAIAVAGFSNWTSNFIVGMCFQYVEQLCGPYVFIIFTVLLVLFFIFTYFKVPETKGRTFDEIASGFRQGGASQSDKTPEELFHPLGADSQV

[2] = biological target: Hexose transporter 1 (Plasmodium falciparum) (UniProt O97467); assay: ST_JUDE_LEISH: Cytotoxicity at 2uM final concentration against transgenic Leishmania Mexicana promastigotes LmPfHT that are glucose transport deficient and complemented with the Plasmodium falciparum hexose transporter. Activity is measured by DNA content using SYBR green in vitro
[3] = biological target: Glucose transporter (Leishmania mexicana) (UniProt O61059); assay: ST_JUDE_LEISH: Cytotoxicity at 2uM final concentration against transgenic Leishmania Mexicana promastigotes LmGT2 that are glucose transport deficient and complemented with the L. Mexicana glucose transporter 2. Activity is measured by DNA content using SYBR green in vitro

Row | SMILES | inhibition [1] | inhibition [2] | inhibition [3]
1 | C=CCOC(=O)N1CCC(CNCc2cccc(-c3cccc(-c4nc5ccccc5[nH]4)c3)c2)C1 (stereo unspecified) | -1.85% | 5.8% | 0.62%
2 | COc1cc(Cc2cnc(N)nc2N)ccc1OCc1ccc(F)c(F)c1 | 3.03% | 5.38% | 4.59%
3 | COc1ccccc1CCNc1nc(C)cc(N[C@@H](CC(C)C)C(=O)NCc2cccs2)n1 | 6.71% | 5.41% | 4.04%
4 | N#Cc1ccc(N/C(=N\c2ccc(-c3ccccc3)cc2)NC2CCCc3ccccc32)c(O)c1 (stereo unspecified) | -1.53% | 0.81% | -0.07%
5 | COc1ccc2nc(C)cc(NC3Cc4ccccc4C3)c2c1 | 7.7% | 5.19% | 0.76%
6 | O=C(Nc1ccccc1F)N(CCCn1ccnc1)Cc1csc(-c2ccc(CNCc3ccccc3)cc2)n1 | -0.67% | 0.06% | 3.14%
7 | O=C(NC1CCN(c2ccnc3cc(Cl)ccc23)C1)c1ccccc1F (stereo unspecified) | 1.93% | 2.22% | 2.72%
8 | OCCOCCNCc1cccc(C#Cc2cc3ncnc(Nc4ccc(OCc5cccc(F)c5)c(Cl)c4)c3s2)n1 | -0.5% | 1.33% | 1.82%
9 | c1ccc(CNCc2cccc(-c3cccc(-c4nc5ccccc5[nH]4)c3)c2)cc1 | 4.44% | 5.52% | 3.48%
10 | COc1ccc(Cn2c(Nc3cccc(C(F)(F)F)c3)nc3ccc(C(=O)NCCN4CCCC4)cc32)cc1Cl | 8.87% | 6.74% | 14.2%
11 | CCC(C)NS(=O)(=O)c1ccc2nc(Nc3ccc(C)c(Cl)c3)n([C@H](C)C(C)(C)C)c2c1 (stereo partly specified) | 2.63% | 2.57% | 0.57%
12 | N#Cc1ccc(NC(=O)c2ccc(Cc3ccc4c(c3)CCN(C3CCC3)CC4)cn2)cc1 | 9.64% | 10.6% | 10.4%
13 | CCCCCC(NCCCC)c1ccc(OCCOc2ccc(C(CCCCC)NCCCC)cc2)cc1 (stereo unspecified) | 60.3% | 86% | 85.3%
14 | CCc1ccnc2c(N3CCCC3=O)cc(C(=O)N[C@@H](Cc3ccccc3)[C@H](O)CNC3CCOCC3)cc12 | 3.63% | 0.4% | 0.64%
15 | O=C(Nc1cccc(-c2cccc(-c3nc4ccccc4[nH]3)c2)c1)c1ccoc1 | 7.02% | 5.63% | 3.82%
16 | O=C(Cc1cccs1)NCC(c1ccccc1Cl)c1c[nH]c2ccccc12 (stereo unspecified) | 2.89% | 0.74% | 1.14%
17 | CCCC(C)Nc1nc(C)cc(N[C@@H](CC(C)C)C(=O)NCc2ccc(C)cc2)n1 (stereo partly specified) | 3.04% | 4.01% | 0.38%
18 | Cc1ncsc1CCN1C(=O)CC2(C1=O)C(=O)N(Cc1ccccc1)c1ccc(Cl)cc12 (stereo unspecified) | 1.9% | 2.58% | -1.17%
19 | CC(=O)NCCCCC1NC2(C(=O)N(Cc3ccc(C(C)(C)C)cc3)c3ccccc32)C2C(=O)N(C3CCCCC3)C(=O)C12 (stereo unspecified) | -1.24% | -3.01% | -0.43%
20 | CCN1CCN(c2ccc(Nc3ccnc4ccc(Br)cc34)cc2)CC1 | 1.43% | 0.09% | -0.25%
21 | Cc1nc2nc(N)nc(N)c2c(C)c1Cc1ccccc1 | 3.29% | 2.88% | 1.2%
22 | CCc1cc(OC)c(C(=O)NC2CCN(C[C@H](O)c3ccnc4ccc(OC)cc34)CC2)cc1Br | 1.58% | -0.43% | -0.3%
23 | O=C(/C=C/c1ccc(Cl)c(Cl)c1)NCCCCCN1CCC(NC(=O)Nc2ccc(OC(F)F)cc2)CC1 | -1.59% | -0.5% | 5.2%
24 | Cc1ccccc1CNc1noc(-c2c(F)cccc2Cl)n1 | 4.28% | 5.55% | 5.34%

Row | SMILES | inhibition [1] | inhibition [2] | inhibition [3]
25 | CCc1c(CCNCCc2cccc(CCNCCc3ccc(OC)c(OC)c3CC)c2)ccc(OC)c1OC | 2.06% | -1.49% | 0.27%
26 | CCN(CC)CCCC(C)N/C(=N\c1ccccc1Br)Nc1ccc(C#N)cc1O (stereo unspecified) | 1.03% | 0.06% | -1.67%
27 | Cc1cccc(CNc2nc(C)cc(N[C@@H](Cc3ccccc3)C(=O)NCCOc3ccccc3)n2)c1 | 16.6% | 15.8% | 11.4%
28 | Nc1ccnc(N2CCC(CCOc3ccnc4cc(Cl)ccc34)CC2)c1 | 11.9% | 22.8% | 6.6%
29 | CC(=NNC(S)=NC(C)(C)C)c1ccccn1 | 65.9% | 69.5% | 49.6%
30 | CC(=O)N(Cc1nc(-c2cc(Cl)c(Cl)s2)cs1)c1c(C)cccc1C | 4.94% | 4.38% | 5.58%
31 | Cc1nc2nc(N)nc(N)c2c(C)c1Cc1ccc(C(F)(F)F)cc1 | 32.9% | 38.8% | 28.9%
32 | CCCCOc1ccc(CNCCCCCCNCc2ccc(OCCCC)c3ccccc23)c2ccccc12 | 104% | 102% | 103%
33 | CN(c1ccc2c(c1)nc(NCc1ccccc1)n2C)c1ccnc(Nc2ccc(CS(C)(=O)=O)cc2)n1 | 4.69% | 1.86% | 3.22%
34 | COc1cccc(Nc2nc(C)cc(NCc3ccc(-n4ccnc4)cc3)n2)c1 | 4.08% | 13.7% | 8.06%
35 | O=C(/C=C/c1ccc(Cl)c(Cl)c1)NCCCCCN1CCCN(C(=O)Nc2ccc(F)c(F)c2)CC1 | 2.67% | 2.88% | 6.1%
36 | CCCc1cc(OC)c(CC2c3cc(O)c(Cl)cc3C(c3ccccc3)CN2C)cc1OC (stereo unspecified) | 7.84% | 1.11% | 3.98%
37 | Cc1cccc2nc(-c3ccc(-c4ccc(CNCc5cnn(-c6ccccc6)n5)cc4)s3)[nH]c12 | -1.78% | -1.57% | -1.83%
38 | CN(C)CCCOc1ccc(-c2nc(-c3ccc4c(c3)CCC4=NO)c(-c3ccncc3)[nH]2)cc1 | 2.55% | 2.33% | 1.24%
39 | CN(C)c1cc(C(=O)N[C@@H](Cc2ccccc2)[C@H](O)CNC2CCCCC2)cc2[nH]ccc12 | 5.43% | 4.72% | 7.44%
40 | CN1CCc2cc(I)c(O)cc2C1Cc1ccccc1Cl (stereo unspecified) | 1.98% | 3.88% | 2.59%
41 | CN(c1ccc(NC(=O)c2cccc(F)c2)cc1)C1CCCN(Cc2cccc(O)c2)C1 (stereo unspecified) | -0.85% | -2.67% | -0.73%
42 | N=C(N)NN=CC(=O)Nc1cccc(C(F)(F)F)c1 | 0.23% | 0.15% | -1.62%
43 | NC(=O)c1sc(-n2cnc3ccc(OCC4CCNCC4)cc32)cc1OCc1ccccc1C(F)(F)F | 0.4% | -0.16% | 0.31%
44 | CC(CCc1ccccc1)NCC(O)c1ccc2c3c(cccc13)S(=O)(=O)N2C (stereo unspecified) | 5.47% | 5.04% | 4.71%
45 | Cc1ccc(O)cc1Nc1ccnc2ccc(-c3csc(CNCCN4CCOCC4)n3)cc12 | 3.28% | 2.25% | 1.59%
46 | COc1ccc2ncc(F)c(CCN3CC4CCCC4(CNCc4ccc5c(n4)NC(=O)CS5)C3)c2n1 (stereo unspecified) | 1.18% | 1.32% | 0.3%
47 | CN1CCN(c2ccnc3ccc(NC(=O)N(C)c4ccc(Cl)c(Cl)c4)cc23)CC1 | -0.11% | 0.31% | 1.72%
48 | O=C(Cc1ccc(-c2ccccc2)cc1)N[C@H]1CCN(Cc2ccc(OCCCN3CCCCC3)cc2)C1 | 18.6% | 17.2% | 8.12%

Row | SMILES | inhibition [1] | inhibition [2] | inhibition [3]
49 | O=S(=O)(c1c(Cl)cccc1Cl)N1CCCCC(c2ccc(C(F)(F)F)cc2)=N1 | 2.16% | 4.23% | 4.51%
50 | O=C(Nc1ccncc1)Nc1ccc2c(c1)CCN(C1CCC1)CC2 | 3.98% | 3.34% | 11%
51 | COc1ccc(-c2cc(-c3nc4cc(C(=O)N5CCOCC5)ccc4[nH]3)c(=O)n(C)c2)cc1OC | 2.76% | 0.74% | 0.91%
52 | CC(C)c1cn2c3c(cc(C(=O)N[C@@H](Cc4ccccc4)[C@H](O)CNC4CCCCC4)cc13)N(C)S(=O)(=O)CC2 | -1.18% | -0.34% | -2.44%
53 | CN1CCN(CCCN(Cc2ccc(-c3cccc(CNC4CCCC4)c3)cc2)C(=O)/C=C/c2ccccc2)CC1 | 10.2% | 9.42% | 6.94%
54 | CN1CCC(Oc2ccc(CN3CC[C@H](NC(=O)c4cccc(C#N)c4)C3)c3ccccc23)C1 (stereo partly specified) | -0.8% | 1.42% | 2.12%
55 | CCc1cc(NC(=O)Nc2ccnc3ccccc23)ccc1OC | 19% | 17.9% | 11.6%
56 | CC1(C)N=C(N)N=C(N)N1c1ccc(Cl)cc1 | 5.04% | 4.91% | 4.69%
57 | CS(=O)(=O)c1ccc(CCNCc2ccc(-c3ccc(CN(C(=O)C4CC(=O)c5ccccc54)C4Cc5ccccc5C4)cc3)nc2)cc1 (stereo unspecified) | 1.52% | -0.58% | -0.89%
58 | c1ccc(C2=NN=C(c3ccccn3)C3C4CC(C23)C2C3CC(c5ccccc53)C42)nc1 (stereo unspecified) | 5.41% | 4.38% | 1.22%
59 | Nc1cccc(CNCc2ccc(-c3ccc(-c4nc5ccccc5[nH]4)s3)cc2)c1 | 2.71% | -0.53% | 2.48%
60 | COc1cc2nc(C)nc(Nc3ccc(Oc4ccccc4)cc3)c2cc1OC | -2.63% | 2.09% | -1.95%
61 | COc1ccc(Oc2cnc(N)nc2N)c(C(C)C)c1 | 4.31% | 5.88% | 2.01%
62 | Cc1cc(N(C)C)nc(Nc2ccc(NC(=O)c3ccc(F)cc3)cc2)n1 | 5.57% | 8.06% | 3.85%
63 | CNCCNCc1ccc(-c2ccc(-c3nc4cccc(C)c4[nH]3)cc2)cc1 | 5.52% | 4.65% | 4.77%
64 | CC1(C)NC(N)=NC(=N)N1OCCCNC(=O)c1ccc(C(=O)NCCCON2C(=N)N=C(N)NC2(C)C)cc1 | 0.28% | 0.77% | 1.51%
65 | Cc1cc(NCc2ccc(F)cc2)nc2cc(O)ccc12 | 2.81% | 3.64% | 1.59%
66 | O=C(Nc1ccccc1)N(Cc1ccccc1-c1cccc(CNCCc2ccccc2)c1)C1CCN(Cc2ccccc2)CC1 | -1.02% | 0.26% | -0.84%
67 | COc1ccccc1C1CC(c2ccc(Br)cc2)=NN1C(=O)c1ccccc1 (stereo unspecified) | 2.83% | 2.02% | 0.92%
68 | c1ccc(CN2CCc3cc4nccc(N5CCNCC5)c4cc32)cc1 | -3.94% | -1.76% | 0.88%
69 | O=C(Nc1ccc(-c2cccc(-c3nc4ccccc4[nH]3)c2)cc1)Nc1ccsc1 | -0.72% | 4.27% | -0.62%
70 | COc1ccccc1-n1ccnc1SCC(=O)Nc1cc(C(F)(F)F)ccc1Cl | -3.59% | -0.64% | -1.83%
71 | Cc1[nH]c2ccc(-c3ccc(N(C)C)cc3)cc2c(=O)c1Cl | 2.49% | 3.7% | 2.73%
72 | CCN(CCNC(=O)C1CCN(c2cc(-c3cccc(C)c3)ncn2)CC1)Cc1ccccc1 | 4.41% | 3.37% | 4.06%
